This is part of a sample that, as a whole, favours compounds with a hit. Of some 83,000 tested, about 20% had one in any assay.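 Values shown are percent growth following 48 h exposure of cells in 96-well plates to a single concentration of compound; below 10 was considered active.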 A number with no mark means an inactive call. Activity calls are given as the source filed them.
Experiments:
Assay in all cases: NCI-60 one-dose screen, 48 h (100 = growth as untreated, 0 = no growth, -100 = all killed)
Details in all cases: 10 µM unless noted
[1] = system: NCI-H226 lung
[2] = system: NCI-H322M lung
[3] = system: HOP-62 NSCLC
[4] = system: NCI-H460 lung
[5] = system: HOP-92 NSCLC
[6] = system: NCI-H522 lung
[7] = system: A549/ATCC NSCLC
[8] = system: 786-0 renal
[9] = system: COLO 205 colon
[10] = system: DU-145 prostate

Structure (SMILES)	growth [1]	growth [2]	growth [3]	growth [4]	growth [5]	growth [6]	growth [7]	growth [8]	growth [9]	growth [10]
COc1ccc(C(=O)/C=C/c2ccc(OCc3ccc(Cl)cc3)c(OC)c2)cc1OC	56.4%	70.9%	103%	61.9%	64.9%	68.3%	70%	80.7%	88.4%	72.3%
O=C(CN1CCOCC1)NNc1ncnc2ccccc12	107%	102%	115%	108%	51.5%	-61% (active)	105%	58.9%	102%	102%
CCC/C=C/C=C/C(=O)N[C@@H](Cc1cc(F)cc(F)c1)C(=O)N[C@@H]1C(=O)N2CCC[C@H]2C(=O)N2CCCC[C@H]2C(=O)N[C@@H](C)C(=O)N2C[C@H](C)C[C@H]2C(=O)O[C@H]1C	19.9%	36.5%	31.6%	11.9%	23%	17.9%	31.8%	37.8%	-54.1% (active)	22.6%
Cc1ccc2c(n1)C(=O)C(Cl)=C(Nc1cccc(C(C)C)c1)C2=O	35.4%	85%	89.1%	78.8%	110%	23.4%	29.9%	68.4%	112%	22.5%
CN1C(=S)N(C)C2C1NN=C1SC(c3ccccc3)=CC(=O)N12 (stereo not given)	83.6%	104%	109%	103%	72.8%	87.2%	93.7%	98%	111%	106%
CCCC(=O)NC(c1cccc(N(C)C)c1)c1cc(C)c2cccnc2c1O (stereo not given)	65.4%	44.9%	44%	25.7%	64.2%	75.3%	79.3%	56.6%	88%	66.2%
COC(=O)C1CN(S(=O)(=O)/N=C2\NC(=O)NC2=C(Cl)Cl)C1	106%	102%	109%	108%	98.9%	99.1%	101%	104%	124%	116%
CCOC(=O)c1sc(N)c(C(=O)OCC)c1C	59.7%	83.1%	52.6%	92.5%	-7.89% (active)	56.9%	65.3%	50.4%	68.4%	66.2%
Cc1cc(=O)oc2cc(OCCCOc3ccc(/C=C/C(=O)Nc4ccc(Cl)cc4)cc3)ccc12	79.5%	83%	90.2%	-6.83% (active)	25.2%	82.6%	28.6%	46.4%	68.2%	73.6%
C#Cc1nc(C2=C(C)C(=O)/C(=N/OC(C)=O)C2)cs1	107%	101%	88.5%	98.5%	50%	82.6%	96.3%	-94.5% (active)	119%	85.7%
COc1ccc(NC(=O)c2sc3nc(-c4cnccn4)cc(-c4cccs4)c3c2N)cc1	35.5%	82.3%	84.4%	55.3%	57.7%	78.2%	72.5%	62.7%	64.7%	88.9%
CCCCN1C(=O)/C(=c2\sc3n(c2=O)C2C(NN=3)N(CC)C(=O)N2CC)c2cc(Cl)ccc21 (stereo not given)	89.8%	96.3%	83.1%	78.5%	71.3%	46.5%	89.3%	90.7%	114%	94.8%
Cc1cccc2sc(/N=C(\N)C(Br)Br)nc12	42.8%	48.8%	67%	1.4% (active)	47.6%	-76% (active)	37.4%	31.6%	27%	4.67% (active)
[Cl][Ru].c1ccc(-c2cc(-c3ccccn3)nc(-c3ccccn3)c2)cc1.c1ccc(-c2ccnc3c2ccc2c(-c4ccccc4)ccnc23)cc1	-18% (active)	-6.84% (active)	25.1%	-63% (active)	-42.9% (active)	-52.8% (active)	14.8%	6.1% (active)	-77.9% (active)	7.67% (active)
C#Cc1nc(C2=C(C)C(OC(=O)CCC(=O)O)CC2)cs1 (stereo not given)	106%	104%	111%	107%	106%	101%	90.7%	-86.5% (active)	122%	106%
CC(=O)Oc1ccccc1C(=O)Nc1ccc(C(=O)/C=C/c2cccs2)cc1	116%	106%	101%	116%	108%	102%	104%	88.7%	126%	113%
Cc1cccc(/C=C/c2nn3c(-c4ccco4)nnc3s2)c1	96.5%	94.4%	100%	102%	119%	95.2%	95.3%	97.6%	107%	105%
COc1cc(-c2ccc3ncnc(NC(C)c4ccccc4)c3c2)cnc1OC (stereo not given)	52.8%	15.4%	44.4%	64.5%	20.1%	40.9%	41.9%	44.2%	72.9%	37.2%
Nc1c(C(=O)Nc2ccc(Cl)cc2)sc2nc(-c3cnccn3)cc(-c3cccs3)c12	13.2%	70.2%	44.4%	63.1%	52.6%	93%	68.8%	71.2%	95.7%	70.3%
O=C(CCN1C(=O)/C(=C/c2ccccc2F)SC1=S)N1CCOCC1	105%	80.5%	117%	90.7%	133%	41.4%	102%	77.4%	108%	57.5%
Clc1ccc2c(NCCCn3ccnc3)c3oc4ccc(Cl)cc4c3nc2c1	57.8%	71%	66.6%	11.1%	57.4%	82.9%	89.2%	41.6%	96.5%	92%
COc1ccc(COc2ccc(/C=C3/C(=O)Nc4cc(Cl)ccc43)cc2)cc1	89.4%	87.7%	95.4%	98.2%	93.1%	92%	98.7%	110%	101%	98.2%

Structure (SMILES)	growth [1]	growth [2]	growth [3]	growth [4]	growth [5]	growth [6]	growth [7]	growth [8]	growth [9]	growth [10]
O=C(NNc1nc2cc(F)ccc2n2c(CN3CC4(COC4)C3)ccc12)c1cnccn1	7.31% (active)	22.7%	23%	-7.69% (active)	45.2%	2.26% (active)	13.2%	-6.84% (active)	20.2%	24.8%
CN1CCN(Cc2ccc(NC(=O)c3cncc(C#Cc4cnc5[nH]ncc5c4)c3)cc2C(F)(F)F)CC1	20.4%	45.8%	50.8%	11.1%	-12.2% (active)	50.9%	34.3%	45.7%	21.1%	32.8%
COc1ccc(-c2nn3c(-c4ccccc4F)nnc3s2)cc1	89.4%	75%	67.5%	30%	76.9%	20.2%	56.6%	72.5%	41.6%	72.2%
CC(C)NC(=O)c1cc(-c2ccc(NC(=O)Nc3ccc(N4CCOCC4)c(C(F)(F)F)c3)cc2)nc2cccnc12	80%	91.2%	43.9%	55.2%	72.3%	87%	62.4%	17%	99.7%	78.9%
Clc1ccc2c(NCCCN3CCOCC3)c3oc4ccccc4c3nc2c1	45.3%	37.8%	66.5%	13.8%	48.7%	43.1%	44.3%	28.3%	29.9%	31.3%
Cn1c(SCC(=O)Nc2ccc(-c3nc4ccc([N+](=O)[O-])cc4[nH]3)cc2)nc2ccccc2c1=O	37.9%	68.6%	94.9%	82.3%	59.5%	74.1%	89.5%	81.5%	98.4%	90.6%
Clc1ccc(-c2cn3cc(Cc4ccc(Cl)c(Cl)c4)sc3n2)cc1	85.7%	70.5%	70.4%	22.5%	81.8%	76%	61.3%	84%	42.7%	69.6%
COC1CCN(Cc2ccc3c(NNC(=O)c4cnccn4)nc4cc(F)ccc4n23)C1 (stereo not given)	28.9%	30.8%	30.4%	6.39% (active)	40.4%	7.95% (active)	18.9%	12.7%	12.5%	34.8%
C[C@@H](Nc1c(C#N)cnc2ccc(-c3cnc(N)nc3)cc12)c1ccccc1	18.8%	-6.52% (active)	31.1%	13.3%	-10.5% (active)	-2.38% (active)	15.8%	13.5%	17.3%	12.8%
CN(C)CCCNc1c2ccccc2nc2c1oc1ccc(Cl)cc12	28.5%	24.4%	55.7%	12.6%	34.8%	38%	27.5%	18.6%	14.5%	20.8%
Clc1ccc(Cc2nnc3sc(-c4cccnc4)nn23)cc1	93%	87.8%	107%	103%	91.9%	89.5%	98.2%	92.6%	115%	101%
COc1cccc(COc2ccc(/C=C3/C(=O)Nc4cc(Cl)ccc43)cc2)c1	84.9%	83.9%	85.4%	103%	79.8%	84%	92.4%	102%	102%	98.5%
OC1CCN(CCCOc2c3ccccc3nc3c2oc2ccccc23)CC1	-31.2% (active)	-17% (active)	5.52% (active)	0.894% (active)	-11.8% (active)	-48.6% (active)	-12.2% (active)	7.21% (active)	-63.8% (active)	1.33% (active)
CSc1ccc2c(c1)N(C(=O)/C(C#N)=C/c1c[nH]c3ccccc13)c1ccccc1S2	50.4%	86.1%	59.9%	45.5%	44.1%	5.48% (active)	47.3%	50%	40.8%	51.3%
CN(C)S(=O)(=O)c1oc(-c2ccccc2)nc1C#N	98.2%	99.6%	99.6%	109%	74.2%	-64.7% (active)	105%	66.1%	75.9%	34.7%
OC1CCc2c(-c3ccc4ncnc(N5CCc6cc(F)c(Cl)cc65)c4c3)cncc21 (stereo not given)	56.7%	15%	63.7%	50.7%	23.1%	40.1%	50.3%	43.7%	82.3%	35.8%
Clc1ccc2oc3c(NCCCN4CCOCC4)c4ccccc4nc3c2c1	16.4%	21.6%	43.5%	6.4% (active)	33%	28.2%	25.1%	20%	13.2%	16.8%
COc1cc2nc(-c3ccc(C(F)(F)F)cc3)cc(OCCCNCC3CCCO3)c2cc1OC (stereo not given)	54.3%	57.2%	53.8%	21.8%	26.3%	41.8%	37.3%	-55.2% (active)	23.3%	36.7%
COc1ccc(/C=C2\SC(=Nc3cc(C)on3)NC2=O)cc1	102%	97.7%	96%	103%	94.4%	100%	102%	102%	103%	109%
Nc1nc(N)c2c(n1)NC(c1ccc(F)cc1)CC(c1ccc(Nc3nc(NCCO)nc(Nc4ccc(Cl)cc4)n3)cc1)=N2 (stereo not given)	22.2%	29.1%	68.1%	-54.5% (active)	-65.5% (active)	-18.4% (active)	57%	-71.1% (active)	28.4%	12.2%
Nc1c(C(=O)Nc2ccc(C(F)(F)F)cc2)sc2nc(-c3cnccn3)cc(-c3cccs3)c12	6.24% (active)	81.8%	68.1%	69.7%	-27.4% (active)	88.5%	77.9%	-90.3% (active)	104%	90.1%
CC(=O)Oc1ccccc1C(=O)Nc1cc(C(C)C)ccc1C	9.84% (active)	11.7%	19.6%	9.6% (active)	-19.5% (active)	4.56% (active)	13.1%	25.6%	92.7%	23.1%

From PubChem BioAssay (NCI)
